Bioassay records (PubChem BioAssay)
Shown is part of a subset that was picked to be rich in hits.
SARS PLP yeast – blocks SARS-CoV papain-like protease in a yeast assay. S. cerevisiae expressing SARS-CoV PLpro, growth rescue. Potency, µM (series often up to 32.9 µM), actives largely listed as activators. 330,000 compounds, 0.19% hits; calls by dose curve; also: nearly all actives have a fitted effect of over 55% in size
AmpC detergent – inhibitors of E. coli AmpC beta-lactamase with detergent; P00811; AmpC hydrolysis of nitrocefin, absorbance 480 nm, 0.01% Triton; Potency, µM (highest dose often 114 µM), hits mostly inhibitors; 370,000 compounds, 0.041% hits; AID 485294; also: nearly all actives have a fitted effect of over 25% in size
Target sequence (P00811 whole entry, looked up): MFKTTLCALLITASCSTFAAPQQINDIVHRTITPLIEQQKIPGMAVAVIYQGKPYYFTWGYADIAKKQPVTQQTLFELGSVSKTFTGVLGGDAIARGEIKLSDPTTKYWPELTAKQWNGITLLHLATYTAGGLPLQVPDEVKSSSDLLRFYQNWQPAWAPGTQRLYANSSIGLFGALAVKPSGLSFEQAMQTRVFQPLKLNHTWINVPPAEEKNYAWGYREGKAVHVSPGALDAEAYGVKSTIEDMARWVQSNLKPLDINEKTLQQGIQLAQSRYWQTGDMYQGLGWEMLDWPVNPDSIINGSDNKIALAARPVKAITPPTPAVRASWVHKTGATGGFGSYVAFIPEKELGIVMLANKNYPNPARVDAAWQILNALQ
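AmpC (5.3 nM in the dispensed reagent) in 20 mM phosphate pH 7.0 with 0.01% (detergent screen) or 0.0001% Triton X-100 was preincubated with compounds for 15 min at room temperature. Nitrocefin was then added from an 800 uM solution, and hydrolysis was followed at 480 nm.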
AMA1-RON2 inh – AMA1-RON2 (P. falciparum) interaction inhibition; 360,000 compounds, 0.2% hits; Potency, µM (doses to about 58.2 µM), most hits filed as inhibitors; AlphaScreen AMA1-biotinylated RON2 peptide binding; also: nearly all actives have a fitted effect of over 45% in size
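AMA1 (3D7) with his tag at 25 nM final met compounds first, then biotinylated RON2 peptide at 25 nM; detection used donor plus acceptor beads, 10 µg/mL apiece, read by AlphaScreen after 30 min at room temperature.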
Shiga toxin inh – blocks Shiga toxin action in Vero cells. Vero cells, Shiga toxin protein synthesis inhibition reporter. inhibition, % at 38.7 µM. 290,000 compounds, 9.2% hits. AID 2315; in the data active = inhibition mostly above about 28%, no sharp cut-off; inactive = mostly below about 43%
CHX counter – counter-screen hit for Shiga toxin inhibitors, cycloheximide. cell reporter, cycloheximide protein synthesis inhibition counterscreen. max response, %. 300,000 compounds, 12% hits; in the data active = max response mostly above about 13%, no sharp cut-off; inactive = mostly below about 14%; also: read at 38.3 µM for the half of the compounds with a filed dose
AmpC inh no detg – inhibitors of E. coli AmpC beta-lactamase without detergent; P00811; AmpC nitrocefin hydrolysis, absorbance 480 nm, 0.0001% Triton; Potency, µM (series often up to 57.1 µM), actives largely listed as inhibitors; 330,000 compounds, 0.52% hits; also: nearly all actives have a fitted effect of over 20% in size
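AmpC (5.3 nM in the dispensed reagent) in 20 mM phosphate pH 7.0 with 0.01% (detergent screen) or 0.0001% Triton X-100 was preincubated with compounds for 15 min at room temperature. Nitrocefin was then added from an 800 uM solution, and hydrolysis was followed at 480 nm.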
Hits are given with their value; [ ] = remark or other dose. Unless noted, calls follow the shape of the dose curve; as a rule, active = well fitted curve in the direction sought with a large enough effect; inconclusive = small, poorly fitted or top-dose-only effect, or another doubt; inactive = no such curve, though single readings can be large; an effect the other way counts as inactive or inconclusive.

What do the screens show for `CCN(CC)c1ccc(NC(=O)CN2CCN(c3ccccc3OC)CC2)cc1`?
AmpC detergent: inactive

How did COc1ccccc1CNc1ccc([N+](=O)[O-])cc1C do in these assays?
SARS PLP yeast: inactive; AmpC detergent: inactive; AMA1-RON2 inh: inactive; Shiga toxin inh: inactive; CHX counter: inactive; AmpC inh no detg: inactive

What do the screens show for `CN(C)c1ccc(/C=C(\NC(=O)c2ccccc2)C(=O)NCCCn2ccnc2)cc1`?
SARS PLP yeast: inactive; AmpC detergent: inactive; AMA1-RON2 inh: inconclusive; Shiga toxin inh: inactive; CHX counter: inactive; AmpC inh no detg: inactive

What do the screens show for `Cc1cc(N2CCC(C)CC2)n2ncc(-c3ccccc3)c2n1`?
SARS PLP yeast: inactive; AmpC detergent: inactive; AMA1-RON2 inh: inactive; Shiga toxin inh: 131.6; CHX counter: 44.0; AmpC inh no detg: inactive

Results for O=C(Nc1ccc2oc(-c3ccc4ccccc4c3)nc2c1)c1cc(Cl)ccc1Cl ?
AmpC detergent: inactive

What do the screens show for `CCC(=O)N/N=c1/sc2ccccc2n1C`?
SARS PLP yeast: inactive; AmpC detergent: inactive; AMA1-RON2 inh: inactive; Shiga toxin inh: inactive; CHX counter: inactive; AmpC inh no detg: inactive

What do the screens show for `COCC(C)NC(=O)c1cc(-c2cccc(OC)c2)on1` (centres undefined)?
SARS PLP yeast: inactive; AmpC detergent: inactive; AMA1-RON2 inh: inactive; Shiga toxin inh: 81.3; CHX counter: 28.3; AmpC inh no detg: inactive

What do the screens show for `Cc1ccc(CSc2nnc(-c3cccc4ccccc34)o2)cc1`?
SARS PLP yeast: inactive; AmpC inh no detg: inactive

What do the screens show for `N#Cc1c(N)nc2c(c1-c1ccc(Br)s1)CCCC2`?
SARS PLP yeast: inconclusive; AmpC detergent: inactive; AMA1-RON2 inh: inactive; Shiga toxin inh: inactive; CHX counter: inactive; AmpC inh no detg: inactive

How did Cn1c(SCc2cccc(C#N)c2)nc2ccccc2c1=O do in these assays?
SARS PLP yeast: inactive; AmpC detergent: inconclusive; AMA1-RON2 inh: inactive; Shiga toxin inh: inactive; CHX counter: inactive; AmpC inh no detg: inactive

How did Oc1ccccc1/C=N/NC(=S)NC1CC2C=CC1C2 (centres undefined) do in these assays?
SARS PLP yeast: inactive; AmpC detergent: inactive; AMA1-RON2 inh: inactive; Shiga toxin inh: 57; CHX counter: 35; AmpC inh no detg: inactive

Results for Cc1ccc(OCC(=O)Nc2ccc(F)cc2)c([N+](=O)[O-])n1 ?
SARS PLP yeast: inactive; AmpC detergent: inactive; AMA1-RON2 inh: inactive; Shiga toxin inh: active; CHX counter: 56; AmpC inh no detg: inactive

How did Clc1ccc2nc(CN3CCCc4ccccc43)cn2c1 do in these assays?
SARS PLP yeast: inactive; AmpC detergent: inactive; AMA1-RON2 inh: inconclusive; Shiga toxin inh: 56; CHX counter: 23; AmpC inh no detg: inactive

What do the screens show for `COc1cccc(OC(C)c2ccnc3nc(/N=C/N(C)C)nn23)c1` (centres undefined)?
SARS PLP yeast: inactive; AmpC detergent: inactive; AMA1-RON2 inh: inactive; Shiga toxin inh: inactive; CHX counter: inactive; AmpC inh no detg: inactive

What do the screens show for `Cc1cc(C(=O)NCc2csc(-c3ccccc3)n2)no1`?
SARS PLP yeast: inactive; AmpC detergent: inactive; AMA1-RON2 inh: inactive; Shiga toxin inh: 95; CHX counter: 51; AmpC inh no detg: inactive

Results for Cc1nnc(SCc2ccc3c(c2)OCO3)s1 ?
SARS PLP yeast: inactive; AmpC detergent: inactive; AMA1-RON2 inh: inactive; Shiga toxin inh: 142; CHX counter: 81; AmpC inh no detg: inactive

Results for CCOC(=O)c1csc(COc2ccccc2Cl)n1 ?
SARS PLP yeast: inactive; AmpC detergent: inactive; AMA1-RON2 inh: inactive; Shiga toxin inh: 52; CHX counter: 32; AmpC inh no detg: inactive

Results for O=c1c2ccccc2nc(Cc2ccccc2)n1-c1ccccc1 ?
SARS PLP yeast: inactive; AmpC detergent: inactive; AMA1-RON2 inh: inactive; Shiga toxin inh: inactive; CHX counter: 19; AmpC inh no detg: inactive

What do the screens show for `c1ccc(CC2CCN(Cc3nc(-c4ccccc4)no3)CC2)cc1`?
SARS PLP yeast: inactive; AmpC detergent: inactive; AMA1-RON2 inh: inactive; Shiga toxin inh: inactive; CHX counter: 15.3; AmpC inh no detg: inactive

Results for O=Cc1cccc(OCc2cn(CC(=O)c3ccc(O)cc3)nn2)c1 ?
AMA1-RON2 inh: inactive

How did COc1ccccc1/C=C/c1ccc2cccc(O)c2n1 do in these assays?
SARS PLP yeast: inactive; AmpC detergent: inactive; AMA1-RON2 inh: inactive; Shiga toxin inh: 82; CHX counter: 40; AmpC inh no detg: inactive

How did O=C(Cn1cncn1)N/N=C/c1ccccc1O do in these assays?
SARS PLP yeast: inactive; AmpC detergent: inactive; AMA1-RON2 inh: inactive; Shiga toxin inh: inactive; CHX counter: 9.9; AmpC inh no detg: inactive

How did CCC(CC)C(=O)Nc1ccc(-c2cn3cccnc3n2)cc1 do in these assays?
SARS PLP yeast: inactive; AmpC detergent: inactive; AMA1-RON2 inh: inactive; Shiga toxin inh: 31; CHX counter: 14; AmpC inh no detg: inactive

Results for O=C(N/N=C\c1ccc(CNS(=O)(=O)c2ccccc2)o1)C(=O)Nc1ccc(F)cc1 ?
SARS PLP yeast: inactive; AmpC detergent: inconclusive; AMA1-RON2 inh: inactive; Shiga toxin inh: inactive; CHX counter: 14; AmpC inh no detg: inactive

What do the screens show for `COc1ccc(C(=O)n2c(SC)nc3cc4c(cc32)OCCO4)cc1`?
SARS PLP yeast: inactive; AmpC detergent: inconclusive; AMA1-RON2 inh: inactive; Shiga toxin inh: 52; CHX counter: 49; AmpC inh no detg: inactive

How did COc1ccc(/C=C(\C#N)c2nc3ccccc3n2C)c(OC)c1 do in these assays?
AmpC detergent: inactive

What do the screens show for `CCC(=O)C1CCCN(C(=O)c2ccc3nc(-c4cccc(OC)c4)oc3c2)C1` (centres undefined)?
SARS PLP yeast: inactive; AmpC detergent: inactive; AMA1-RON2 inh: inactive; Shiga toxin inh: 69; CHX counter: 45; AmpC inh no detg: inactive

How did CCOc1ccccc1OCC(=O)Nc1cc(C)on1 do in these assays?
SARS PLP yeast: inactive; AMA1-RON2 inh: inactive[11.6 µM]; AmpC inh no detg: inactive

Results for CN(C)c1ccc(C2C=C(c3ccccc3)Nc3nnnn32)cc1 (centres undefined) ?
AmpC detergent: inactive

How did O=C(N/N=C/c1ccc(OC(=O)c2ccco2)cc1)c1ccccn1 do in these assays?
SARS PLP yeast: inactive; AmpC detergent: inactive; AMA1-RON2 inh: inactive; Shiga toxin inh: 39; CHX counter: 27; AmpC inh no detg: inactive

Results for COc1ccccc1NC(=O)CSCC(=O)N1c2ccccc2CCc2ccccc21 ?
SARS PLP yeast: inactive; AmpC detergent: inconclusive; AMA1-RON2 inh: inactive; Shiga toxin inh: inactive; CHX counter: inactive; AmpC inh no detg: inactive

What do the screens show for `Cc1ccc(C2=CC(c3cccs3)n3nnnc3N2)cc1` (centres undefined)?
SARS PLP yeast: inactive; AmpC detergent: inconclusive; AMA1-RON2 inh: inactive; Shiga toxin inh: inactive; CHX counter: 47.4; AmpC inh no detg: inactive

Results for COc1ccc(NC(=O)NC(C)c2ccccc2)cc1 (centres undefined) ?
SARS PLP yeast: inactive; AmpC detergent: inactive; AMA1-RON2 inh: inactive; Shiga toxin inh: inactive; CHX counter: inactive; AmpC inh no detg: inactive
